These results are taken from PubChem BioAssay.

The source made the active and inactive calls.

Assay [1] can be described thus: binders of probe aFSTL3 on microarray, primary screen, stem cell growth factor project, biochemical, small-molecule microarray, fluorescence 635/667 (AID 1064).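 Note: measures binding of the biotinylated anti-FSTL3 antibody to printed compounds.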 The conditions noted are these: higher = more signal.
Assay [2] can be described thus: binders from COS7 lysate, DM2A8 probe, primary screen, torsin A project, cell lysate, small-molecule microarray, fluorescence 635/667 (AID 1065). The conditions noted are these: higher = more signal, COS7 lysate expressing mutant human TOR1A.
A short description of assay [3]: binders of probe aFGF2 on microarray, primary screen, stem cell growth factor project, biochemical, small-molecule microarray, fluorescence 635/667 (AID 1067).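 Note: measures binding of biotinylated aFGF2 protein to printed compounds on slides; z-score merges feature fluorescence and signal-to-noise across triplicate slides.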 The conditions noted are these: higher = more signal.
Assay [4] in a line: binders of probe aFGF10 on microarray, primary screen, stem cell growth factor project, biochemical, small-molecule microarray, fluorescence 635/667 (AID 1071).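 Note: score merges 667 nm spot intensity and signal to noise from triplicate slides.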 The conditions noted are these: higher = more signal.
The target of assay [5] is Neurogenic locus notch homolog protein 2 (Homo sapiens) (UniProt Q04721). Description: Notch2 binders on small-molecule microarrays, primary screen, biochemical, small-molecule microarray, 635 nm fluorescence, stem cell growth factors (AID 1073). The conditions noted are these: Notch2 binding, higher = more signal.
Sequence of Neurogenic locus notch homolog protein 2 (Homo sapiens) (Q04721 whole entry, looked up, canonical isoform): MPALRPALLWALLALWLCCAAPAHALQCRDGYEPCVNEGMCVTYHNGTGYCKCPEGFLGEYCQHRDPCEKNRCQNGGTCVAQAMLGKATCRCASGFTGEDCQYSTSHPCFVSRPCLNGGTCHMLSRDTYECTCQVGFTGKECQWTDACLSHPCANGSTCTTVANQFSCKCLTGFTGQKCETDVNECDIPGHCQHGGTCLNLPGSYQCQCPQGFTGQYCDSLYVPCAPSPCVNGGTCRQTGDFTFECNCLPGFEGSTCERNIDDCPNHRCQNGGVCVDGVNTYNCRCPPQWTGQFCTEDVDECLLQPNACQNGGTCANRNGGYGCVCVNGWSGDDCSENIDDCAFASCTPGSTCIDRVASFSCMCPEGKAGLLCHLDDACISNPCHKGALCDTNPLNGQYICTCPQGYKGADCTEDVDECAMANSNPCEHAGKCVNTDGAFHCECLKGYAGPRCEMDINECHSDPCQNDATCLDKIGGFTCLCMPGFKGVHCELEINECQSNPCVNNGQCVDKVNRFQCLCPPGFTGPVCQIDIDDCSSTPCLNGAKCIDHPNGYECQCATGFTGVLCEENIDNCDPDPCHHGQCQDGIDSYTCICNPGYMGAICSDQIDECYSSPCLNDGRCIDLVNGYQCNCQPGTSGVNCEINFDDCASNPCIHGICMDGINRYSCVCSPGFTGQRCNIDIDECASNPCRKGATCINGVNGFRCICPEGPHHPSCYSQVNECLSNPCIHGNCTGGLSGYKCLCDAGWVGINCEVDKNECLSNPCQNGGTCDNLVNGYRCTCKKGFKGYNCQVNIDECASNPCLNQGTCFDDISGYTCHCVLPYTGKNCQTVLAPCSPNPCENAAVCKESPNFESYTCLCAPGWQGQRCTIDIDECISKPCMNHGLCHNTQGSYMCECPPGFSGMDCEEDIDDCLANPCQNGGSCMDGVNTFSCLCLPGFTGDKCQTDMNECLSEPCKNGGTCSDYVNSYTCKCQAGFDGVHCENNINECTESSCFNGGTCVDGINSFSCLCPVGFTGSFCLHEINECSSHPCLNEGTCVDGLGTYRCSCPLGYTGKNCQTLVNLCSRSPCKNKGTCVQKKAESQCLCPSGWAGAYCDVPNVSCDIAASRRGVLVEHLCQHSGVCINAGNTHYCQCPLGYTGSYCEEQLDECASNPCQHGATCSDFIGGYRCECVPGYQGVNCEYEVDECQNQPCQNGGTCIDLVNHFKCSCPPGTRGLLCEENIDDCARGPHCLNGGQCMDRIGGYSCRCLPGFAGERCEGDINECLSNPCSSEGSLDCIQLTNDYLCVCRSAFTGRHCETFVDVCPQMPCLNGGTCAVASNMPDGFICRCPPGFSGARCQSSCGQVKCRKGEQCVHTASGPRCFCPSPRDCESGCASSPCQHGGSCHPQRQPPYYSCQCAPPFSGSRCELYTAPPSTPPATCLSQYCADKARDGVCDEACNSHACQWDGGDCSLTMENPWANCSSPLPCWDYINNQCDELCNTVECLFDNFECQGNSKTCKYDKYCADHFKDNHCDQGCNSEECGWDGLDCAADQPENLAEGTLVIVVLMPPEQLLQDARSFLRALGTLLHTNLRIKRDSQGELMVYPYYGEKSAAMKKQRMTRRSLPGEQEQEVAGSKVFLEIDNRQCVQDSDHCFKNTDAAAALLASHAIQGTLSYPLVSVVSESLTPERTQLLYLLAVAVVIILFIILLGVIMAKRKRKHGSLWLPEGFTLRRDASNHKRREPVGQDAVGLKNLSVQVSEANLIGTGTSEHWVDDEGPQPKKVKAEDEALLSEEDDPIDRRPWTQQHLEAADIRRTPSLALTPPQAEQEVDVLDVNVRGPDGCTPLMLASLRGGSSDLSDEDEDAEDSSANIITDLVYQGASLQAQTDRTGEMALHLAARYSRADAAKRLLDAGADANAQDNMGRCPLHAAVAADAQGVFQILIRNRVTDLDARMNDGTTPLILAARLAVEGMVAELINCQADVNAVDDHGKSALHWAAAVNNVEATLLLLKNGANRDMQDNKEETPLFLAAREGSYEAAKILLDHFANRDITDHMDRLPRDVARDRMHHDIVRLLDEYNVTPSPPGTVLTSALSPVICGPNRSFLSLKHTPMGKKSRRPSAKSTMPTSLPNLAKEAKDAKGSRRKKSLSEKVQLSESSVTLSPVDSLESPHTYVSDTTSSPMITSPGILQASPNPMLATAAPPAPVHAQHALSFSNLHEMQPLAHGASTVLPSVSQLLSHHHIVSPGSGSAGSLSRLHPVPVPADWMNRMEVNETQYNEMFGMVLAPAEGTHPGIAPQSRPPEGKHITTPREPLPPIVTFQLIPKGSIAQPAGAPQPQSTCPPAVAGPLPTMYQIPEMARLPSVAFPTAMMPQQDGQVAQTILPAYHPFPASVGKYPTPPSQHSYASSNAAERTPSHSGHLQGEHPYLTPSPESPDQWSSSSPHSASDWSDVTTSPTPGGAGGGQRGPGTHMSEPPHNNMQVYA
In assay [6] the target is Pro-neuregulin-1, membrane-bound isoform (Homo sapiens) (UniProt Q02297). The assay is described as follows: NRG1 binders on small-molecule microarrays, primary screen, psychiatric disease protein project, biochemical, small-molecule microarray, fluorescence 635/667 (AID 1075).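 Note: score combines 667 nm spot fluorescence with signal to noise.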 The conditions noted are these: NRG1 binding, 635 nm fluorescence, higher = more signal.
Sequence of Pro-neuregulin-1, membrane-bound isoform (Homo sapiens) (Q02297 whole entry, looked up, the tested form may be a part, canonical isoform): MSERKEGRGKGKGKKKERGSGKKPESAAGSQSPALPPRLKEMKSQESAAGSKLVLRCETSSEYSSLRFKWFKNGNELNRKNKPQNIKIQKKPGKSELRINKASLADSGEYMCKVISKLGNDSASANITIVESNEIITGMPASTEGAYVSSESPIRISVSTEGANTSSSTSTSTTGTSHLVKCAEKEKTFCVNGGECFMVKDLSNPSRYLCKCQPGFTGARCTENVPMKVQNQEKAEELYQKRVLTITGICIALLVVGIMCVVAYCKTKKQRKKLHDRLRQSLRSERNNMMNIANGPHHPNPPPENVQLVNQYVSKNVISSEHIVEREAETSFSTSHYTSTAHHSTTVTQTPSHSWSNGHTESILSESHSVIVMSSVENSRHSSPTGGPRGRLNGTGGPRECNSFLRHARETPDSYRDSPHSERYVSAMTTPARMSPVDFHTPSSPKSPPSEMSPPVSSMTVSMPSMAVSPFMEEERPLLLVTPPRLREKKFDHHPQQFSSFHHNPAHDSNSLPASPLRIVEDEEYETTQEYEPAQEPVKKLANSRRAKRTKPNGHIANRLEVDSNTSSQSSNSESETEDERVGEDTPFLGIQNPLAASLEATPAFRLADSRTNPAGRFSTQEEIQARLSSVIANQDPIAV
The subject of assay [7] is Neuregulin-1 EGF-like domain. Description: binders of neuregulin-1 EGF-like domain, primary screen, biochemical, small-molecule microarray, 635 nm fluorescence (AID 1081).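 Note: binding of the protein to compounds printed on small-molecule microarray slides.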 The conditions noted are these: small-molecule microarray binding, higher = more signal.
A short description of assay [8]: FRG1 promoter luciferase signal modulators, primary screen, FRG1 inhibition for FSHD, cell-based, C2C12 myotubes, firefly/Renilla luciferase, luminescence (AID 1084). The conditions noted are these: higher = more signal, called active from +8 up or from −8 down.
A short description of assay [9]: binders of probe aFST on microarray, primary screen, stem cell growth factor project, biochemical, small-molecule microarray, fluorescence 635/667 (AID 1086).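 Note: score merges 667 nm fluorescence with signal-to-noise of each printed compound spot.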 The conditions noted are these: higher = more signal.
Assay [10] can be described thus: binders of probe aHhip on microarray, primary screen, stem cell growth factor project, biochemical, small-molecule microarray, fluorescence 635/667 (AID 1087).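 Note: score merges spot fluorescence at 667nm with spot signal to noise ratio.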 The conditions noted are these: higher = more signal.

`C=C(C(=O)CC[C@@H](OC(=O)c1cccnc1)c1ccc(CO)o1)C(C)C`: the composite z-score in [1] was -0.35; in [2], 0.328; in [3], -0.019; in [4], 0.715; in assay [5], 0.29; in [6], 1.08. The composite z-score turned out to be 0.592 in [7], 0.337 in assay [9] and 0.0373 in assay [10]. In addition, the z-score in assay [8] was 0.305 (inactive).

For `COCCOC(=O)N1C(=O)[C@@]2(c3cc(C#Cc4ccc(OC)cc4)ccc31)[C@H](C(N)=O)[C@H]1C(=O)O[C@H](c3ccccc3)[C@H](c3ccccc3)N1[C@@H]2c1ccc(O)cc1`, the composite z-score in [1] is -0.39; in assay [2] it was -0.343; in [3], -0.167; in assay [4] it was -0.206; in assay [5] it was -1.64; in assay [6], -0.55. In addition, the composite z-score in assay [7] is -0.297; in assay [9], -1.05; in assay [10], -0.376. The z-score in [8] is 0.961 (inactive).

With `CC(C)C(=C=CC[C@H](O)c1ccccc1OCCO)CCO`, the composite z-score in [1] was 0.0409; in assay [2], -0.0204; in [3], -0.152; in [4], 0.161; in [5], -0.679; in [6] it was 0.319. Besides, the results for the composite z-score in [7], in assay [9] and in [10] were 0.614, -0.0031 and -0.0994, respectively. Moreover, in assay [8], the z-score is 0.129 (inactive).

Regarding `CC1CC/C=C\[C@H]2OC34C=CCN(CCN5CCOCC5)C(=O)[C@H]3N(CCCCCO)C(=O)[C@@H]4C2C(=O)O1` (stereo not given in full), the composite z-score is -0.0823 in assay [1]; -0.368 in assay [2]; -0.21 in assay [3]; -1.05 in assay [4]; -0.777 in [5]; -0.85 in assay [6]. Besides, the composite z-score is -0.358 in [7], -0.633 in assay [9] and -0.216 in assay [10]. Besides, the z-score in assay [8] was 0.209 (inactive).

With `O=C(NCC(F)(F)F)[C@@H]1c2ccccc2C(=O)N(Cc2ccccc2)[C@H]1c1ccc(CO)cc1`, the composite z-score in assay [1] was 1.16; in assay [2], 0.299; in assay [3], -0.0637; in assay [4] it was -0.358; in [5], -0.514; in assay [6], 0.0291. Besides, the values for the composite z-score in [7], in assay [9] and in [10] were 0.432, -0.419 and -0.0078, respectively. In assay [8], the z-score was -1.3 (inactive).

In the case of `CC(=O)NCCCC[C@@H]1NC(=O)[C@@H]2C[C@H](C(=O)NCCCCCC[N+](C)(C)C)[C@H](c3cccc(OCCO)c3)N2C1=O`, the composite z-score in assay [1] is -0.0722; in assay [2], 1.23; in assay [3], -0.0098; in assay [4] it was 0.498; in assay [5] it was 0.0496; in assay [6], 1.52. Moreover, the composite z-score in [7] is 1.35; in [9] it was 0.715; in [10] it was -0.0296. The z-score in [8] is 3.12 (inactive).

As to `Cc1cccc(/C=C/C=O)c1`, the composite z-score in assay [1] was -0.305; in [2], -0.582; in assay [3] it was -0.0996; in [4] it was 0.0071; in assay [5] it was -0.663; in [6] it was 0.27. Moreover, the composite z-score in assay [7] is 0.928; in assay [9], 0.211; in assay [10] it was -0.056. Also, the z-score in assay [8] was 0.641 (inactive).

As for `CCCC[C@@H]1C[C@H]1[C@@H](NC(=O)c1ccccc1)c1ccc(-c2ccccc2)cc1`, the composite z-score is -0.138 in assay [1]; 0.535 in assay [2]; 0.0805 in [3]; -0.0214 in [4]; 0.294 in [5]; 0.23 in assay [6]. The composite z-score was 0.341 in assay [7], 0.442 in [9] and -0.21 in assay [10]. In assay [8], the z-score is -1.76 (inactive).

On to `O=C1OCC=C[C@H]2OC34C=CCN(Cc5ccccc5)C(=O)[C@H]3N(CCCO)C(=O)[C@@H]4[C@@H]12` (stereo not given in full), for which the composite z-score in [1] is 0.646; in [2] it was -0.815; in assay [3] it was 0.0661; in assay [4], -0.17; in assay [5], -0.286; in assay [6] it was 2.42. The composite z-score in assay [7] was 1.42; in assay [9], 0.245; in assay [10] it was 0.902. For the same compound, the z-score in [8] is 0.0735 (inactive).

Take `CC(C)C(CO)N1C(=O)[C@@H]2[C@H]3C(=O)OCC=C[C@H]3OC23C=CCN(c2ccc4ccccc4c2)C(=O)[C@@H]13` (stereo not given in full): the composite z-score is 0.316 in assay [1]; -0.377 in assay [2]; -0.169 in assay [3]; -0.134 in assay [4]; -1.13 in assay [5]; 0.187 in assay [6]. Moreover, the composite z-score is -0.111 in [7], -0.527 in assay [9] and 0.0373 in assay [10]. In addition, the z-score in assay [8] was 0.125 (inactive).

As to `CN(C)CCCCNC(=O)[C@@H]1C[C@@H]2C(=O)N[C@@H](CCCCN)C(=O)N2[C@@H]1c1cccc(OCCO)c1`, the composite z-score is 1.24 in [1]; -0.719 in assay [2]; -0.138 in [3]; -0.347 in [4]; -0.573 in assay [5]; 2.07 in assay [6]. Further, the values for the composite z-score in [7], in [9] and in [10] were 1.3, 0.145 and 0.424, respectively. For the same compound, the z-score in [8] was 3.31 (inactive).
